Data on 14 molecules can be found in PubChem BioAssay.

For part of these data: Results with a measured potency or affinity are listed apart. The source made the active and inactive calls.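 The calls were made as follows, unless noted: active = fitted half-maximal concentration within the tested range, moderate curve steepness, significant signal drop, and little compound fluorescence or bead-linkage interference; inactive = the rest.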

Assay [1] addresses Cell division control protein 42 homolog (Homo sapiens) (UniProt P60953). Description: activated mutant Cdc42 GTP-binding inhibitors, dose response, biochemical, multiplex bead flow cytometry, Bodipy-FL-GTP (AID 1333;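 active = fitted half-maximal concentration within the tested dose range, moderate curve steepness, a statistically real signal drop, and little compound fluorescence or tag-binding interference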). A general note: In flow cytometry, cells or beads pass a laser one at a time.
For assay [2] the target is unchanged. Description: wildtype Cdc42 GTP-binding inhibitors, dose response, biochemical, multiplex bead flow cytometry, Bodipy-FL-GTP (AID 1334). To be noted: bead-based flow cytometry, Bodipy-FL-GTP binding to GST-Cdc42; at 100 µM (top of the series) unless noted.
Assay [3] deals with GTPase HRas (Homo sapiens) (UniProt P01112). Description: inhibitors of GTP binding to wildtype Ras, dose response, biochemical, multiplex bead flow cytometry (AID 1335;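 active = fitted half-maximal concentration within 10 nM to 100 µM, steepness 0.5 to 2, significant signal drop, low assay interference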). The settings on record: bead-based flow cytometry, Bodipy-GTP binding to GST-Ras; at 100 µM (top of the series) unless noted.
The test system of assay [4] is Ras-related protein Rab-7a (dog), GTP binding. Description: Rab7 GTP binding inhibitors, potency, dose response, biochemical, wildtype, multiplex bead flow cytometry (AID 1336; call rule not given here).
Assay [5] has as its target Ras-related C3 botulinum toxin substrate 1 (Homo sapiens) (UniProt P63000). Description: wildtype Rac1 GTP binding inhibitors, dose response, biochemical, multiplex bead flow cytometry (AID 1340;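 active = dose curve with midpoint inside tested range, moderate steepness, plateau gap beyond fit error, low compound glow and bead-link interference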). The settings on record: GST-Rac1 beads, Bodipy-FL-GTP binding; at 100 µM (top of the series) unless noted.
Assay [6] deals with GTPase HRas (Homo sapiens) (UniProt P01112). Description: activated Ras mutant GTP binding inhibitors, dose response, biochemical, multiplex bead flow cytometry (AID 1341;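 active = dose-response curve with midpoint inside the tested range, moderate steepness, significant amplitude and little compound fluorescence or bead-attachment interference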;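 also: GST-tagged constitutively activated Ras mutant immobilized on beads and multiplexed with other GTPases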).

Cell division control protein 42 homolog (Homo sapiens), sequence (P60953 whole entry, looked up): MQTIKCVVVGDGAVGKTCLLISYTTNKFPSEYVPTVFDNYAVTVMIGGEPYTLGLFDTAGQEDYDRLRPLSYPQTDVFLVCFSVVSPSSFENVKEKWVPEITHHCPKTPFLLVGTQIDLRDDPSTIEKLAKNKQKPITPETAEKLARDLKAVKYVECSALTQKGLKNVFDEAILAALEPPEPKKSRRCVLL
GTPase HRas (Homo sapiens), sequence (P01112 whole entry, looked up): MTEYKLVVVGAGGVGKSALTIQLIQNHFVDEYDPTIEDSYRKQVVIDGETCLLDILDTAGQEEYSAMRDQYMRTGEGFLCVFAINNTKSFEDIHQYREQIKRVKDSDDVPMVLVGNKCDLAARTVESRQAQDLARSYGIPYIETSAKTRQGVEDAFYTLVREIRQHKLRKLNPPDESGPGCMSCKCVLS

On to `Cc1cc([N+](=O)[O-])ccc1N=Nc1c(N)[nH]n(-c2ccccc2)c1=O`, for which the outcome in assay [1], in assay [4] and in assay [6] was inactive. Moreover, in assay [2], the fluorescence, percent of control (lower = inhibition) came out at 38.4%. For the same molecule, in assay [3], the GTP binding, percent of control was 85%. Besides, the GTP binding signal, raw median fluorescence (lower = inhibition) (MCF (arbitrary fluorescence units)) in assay [5] stood at 225.
Regarding `CCOc1nnc(C)c2c(C)n(-c3ccc(Cl)cc3)nc12`, the molecule was called inactive in assay [1], in assay [4] and in assay [6]. The fluorescence, percent of control (lower = inhibition) in assay [2] amounted to 52.2%. This molecule also gave a GTP binding, percent of control in assay [3] of 66.3%. For the same molecule, the GTP binding signal, raw median fluorescence (lower = inhibition) (MCF (arbitrary fluorescence units)) in assay [5] worked out at 197.
Consider `Cc1ccc(OCCn2cnc3cc([N+](=O)[O-])ccc3c2=O)cc1`, for which the molecule was classed as inactive in assay [1], in assay [4] and in assay [6]. The fluorescence, percent of control (lower = inhibition) in assay [2] came out at 38.1%. In assay [3], this molecule came in with a GTP binding, percent of control of 85.1%. In assay [5], this molecule registered a GTP binding signal, raw median fluorescence (lower = inhibition) (MCF (arbitrary fluorescence units)) of 190.
For `COc1cccc(-c2cc(C(F)(F)F)c(C#N)c(=O)[nH]2)c1`, the call in assay [1], in assay [4] and in assay [6] was inactive. The fluorescence, percent of control (lower = inhibition) in assay [2] was determined as 30%. The GTP binding, percent of control in assay [3] turned out to be 75.7%. The GTP binding signal, raw median fluorescence (lower = inhibition) (MCF (arbitrary fluorescence units)) in assay [5] stood at 230.
For `CC(C)(C)NC(=O)CSc1nccn1Cc1ccccc1`, the call in assay [1], in assay [4] and in assay [6] was inactive. Besides, the fluorescence, percent of control (lower = inhibition) in assay [2] was found to be 33.3%. Further, the GTP binding, percent of control in assay [3] came to 78.6%. The molecule further yielded a GTP binding signal, raw median fluorescence (lower = inhibition) (MCF (arbitrary fluorescence units)) in assay [5] of 144.
With `CCc1ccccc1NCc1sc(C(=O)O)cc1C`, the molecule was called inactive in assay [1], in assay [4] and in assay [6]. In assay [2], the fluorescence, percent of control (lower = inhibition) was found to be 61.1%. This molecule also yielded a GTP binding, percent of control in assay [3] of 87.1%. The molecule further had a GTP binding signal, raw median fluorescence (lower = inhibition) (MCF (arbitrary fluorescence units)) in assay [5] of 31.9.
Take `Cc1ccccc1NC(=O)c1ccc(NC(=O)C2CC(=O)OC23CCCCC3)cc1` (centres undefined): the molecule was called inactive in assay [1], in assay [4] and in assay [6]. The fluorescence, percent of control (lower = inhibition) in assay [2] amounted to 32.9%. For the same molecule, the GTP binding, percent of control in assay [3] was determined as 76.1%. The molecule also displayed a GTP binding signal, raw median fluorescence (lower = inhibition) (MCF (arbitrary fluorescence units)) in assay [5] of 195.
As for `O=C(O)CCN1C(=O)/C(=C\c2ccc(-c3nc4ccccc4s3)o2)SC1=S`, the outcome in assay [1], in assay [4] and in assay [6] was inactive. Moreover, the fluorescence, percent of control (lower = inhibition) in assay [2] was found to be 54.9%. In assay [3], the GTP binding, percent of control was determined as 63.4%. The molecule further returned a GTP binding signal, raw median fluorescence (lower = inhibition) (MCF (arbitrary fluorescence units)) in assay [5] of 88.8.
`O=C(Cc1csc(Nc2nc(=S)[nH]c3ccccc23)n1)NCCCN1CCN(c2cccc(Cl)c2)CC1`: the call in assay [1], in assay [4] and in assay [6] was inactive. For the same molecule, the fluorescence, percent of control (lower = inhibition) in assay [2] turned out to be 34.3%. Further, in assay [3], the GTP binding, percent of control stood at 75.8%. Moreover, the GTP binding signal, raw median fluorescence (lower = inhibition) (MCF (arbitrary fluorescence units)) in assay [5] was found to be 192.
For the molecule `Cc1ccc(C)c(N(CC(N)=O)S(C)(=O)=O)c1`, the molecule was classed as inactive in assay [1], in assay [4] and in assay [6]. Moreover, in assay [2], the fluorescence, percent of control (lower = inhibition) worked out at 103%. This molecule registered a GTP binding, percent of control in assay [3] of 135%. The same molecule came in with a GTP binding signal, raw median fluorescence (lower = inhibition) (MCF (arbitrary fluorescence units)) in assay [5] of 164.
Regarding `Cc1cccc(Nc2nc(NCc3ccco3)c3ccccc3n2)c1`, the result in assay [1], in assay [4] and in assay [6] was inactive. Moreover, in assay [2], the fluorescence, percent of control (lower = inhibition) was 39.2%. The GTP binding, percent of control in assay [3] was 54.7%. This molecule also showed a GTP binding signal, raw median fluorescence (lower = inhibition) (MCF (arbitrary fluorescence units)) in assay [5] of 142.
As for `Nc1nc(CN2CCN(c3ccccc3F)CC2)nc(N2CCCc3ccccc32)n1`, the outcome in assay [1], in assay [4] and in assay [6] was inactive. Further, in assay [2], the fluorescence, percent of control (lower = inhibition) amounted to 28.5%. For the same molecule, the GTP binding, percent of control in assay [3] is 69.6%. In addition, in assay [5], the GTP binding signal, raw median fluorescence (lower = inhibition) (MCF (arbitrary fluorescence units)) was determined as 210.
Consider `O=C(C#Cc1cccc(O)c1)c1ccc([N+](=O)[O-])cc1`, for which the molecule was called inactive in assay [1], in assay [4] and in assay [6]. The fluorescence, percent of control (lower = inhibition) in assay [2] worked out at 71.6%. Also, in assay [3], the GTP binding, percent of control is 196%. Also, in assay [5], the GTP binding signal, raw median fluorescence (lower = inhibition) (MCF (arbitrary fluorescence units)) was determined as 138.
For `Cn1c(/C(C#N)=C/c2ccncc2)nc2ccccc21`, the call in assay [1], in assay [4] and in assay [6] was inactive. Further, the fluorescence, percent of control (lower = inhibition) in assay [2] worked out at 36.7%. In addition, in assay [3], the GTP binding, percent of control amounted to 87.2%. The same molecule came in with a GTP binding signal, raw median fluorescence (lower = inhibition) (MCF (arbitrary fluorescence units)) in assay [5] of 266.
